Results taken from the supplement of paper PMC10849652.
About 7,900 targets were measured; listed, in parts, are those with a hit and a random draw of the rest. About 0.6% of all pairs of compound and target were hits. Values without a mark were called inactive.

Assays:
Test in all cases: log2 fold change, soluble protein after heating vs DMSO (PISA); higher = thermal stabilisation; K562 cells, 10 uM, 30 min; active = over 0.2 and 3.5 SD of the protein, either way, in both replicates (recomputed)
[1] = compound: CC1=C(C=C(C=C1)NC(=O)C2=CC(=CC=C2)C(C)(C)C#N)NC3=CC4=C(C=C3)N=CN(C4=O)C
Procedure, shortened: (§1)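 Aliquots of K562 cells (2×10^6 cells/mL) treated with 10 μM compound for 30 min were heated for 3 min over 48°C-58°C. After pooling and extraction in PBS with 0.5% NP-40 at 4°C, soluble protein from a 21,000xg, 90 min spin was quantified by TMTpro 16plex LC-MS/MS with channel sums equalised. Thermal stability is expressed against control samples, from duplicates, as a log2 fold change.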

[2] = compound: CC1=C(C=C(C=C1)NC(=O)C2=CC(=CC=C2)N(C)C)NC(=O)C3=CC=C(C=C3)O
Procedure, shortened: as §1

[3] = compound: CC1=CC=C(C=C1)SC2=C3C=C(SC3=CN=C2)C(=O)N
Procedure, shortened: as §1

[4] = compound: CC1=NC(=CC=C1)C2=C(N=C(N2)C(C)(C)C)C3=CC4=NC=CN=C4C=C3
Procedure, shortened: as §1

[5] = compound: CCCCN(Cc1ccc(C(=O)NO)cc1)C(=O)Nc1ccccc1 [Nexturastat A]
Procedure, shortened: as §1

[6] = compound: CCCS(=O)(=O)Nc1ccc(F)c(C(=O)c2c[nH]c3ncc(-c4ccc(Cl)cc4)cc23)c1F [vemurafenib]
Procedure, shortened: as §1

[7] = compound: CCCS(=O)(=O)Nc1ccc(F)c(C(=O)c2c[nH]c3ncc(Cl)cc23)c1F
Procedure, shortened: as §1

[8] = compound: CCCc1cc(C)[nH]c(=O)c1CNC(=O)c1cc(-c2ccnc(N3CCN(C)CC3)c2)cc2c1cnn2C(C)C
Procedure, shortened: as §1

[9] = compound: CCN(CC)Cc1ccc2cc(COC(=O)Nc3ccc(C(=O)NO)cc3)ccc2c1 [givinostat]
Procedure, shortened: as §1

[10] = compound: CCN(CCCOc1ccc2c(Nc3cc(CC(=O)Nc4cccc(F)c4)[nH]n3)ncnc2c1)CCOP(=O)(O)O [barasertib]
Procedure, shortened: as §1

Sequence of UniProt Q16891 (Q16891 whole entry, looked up): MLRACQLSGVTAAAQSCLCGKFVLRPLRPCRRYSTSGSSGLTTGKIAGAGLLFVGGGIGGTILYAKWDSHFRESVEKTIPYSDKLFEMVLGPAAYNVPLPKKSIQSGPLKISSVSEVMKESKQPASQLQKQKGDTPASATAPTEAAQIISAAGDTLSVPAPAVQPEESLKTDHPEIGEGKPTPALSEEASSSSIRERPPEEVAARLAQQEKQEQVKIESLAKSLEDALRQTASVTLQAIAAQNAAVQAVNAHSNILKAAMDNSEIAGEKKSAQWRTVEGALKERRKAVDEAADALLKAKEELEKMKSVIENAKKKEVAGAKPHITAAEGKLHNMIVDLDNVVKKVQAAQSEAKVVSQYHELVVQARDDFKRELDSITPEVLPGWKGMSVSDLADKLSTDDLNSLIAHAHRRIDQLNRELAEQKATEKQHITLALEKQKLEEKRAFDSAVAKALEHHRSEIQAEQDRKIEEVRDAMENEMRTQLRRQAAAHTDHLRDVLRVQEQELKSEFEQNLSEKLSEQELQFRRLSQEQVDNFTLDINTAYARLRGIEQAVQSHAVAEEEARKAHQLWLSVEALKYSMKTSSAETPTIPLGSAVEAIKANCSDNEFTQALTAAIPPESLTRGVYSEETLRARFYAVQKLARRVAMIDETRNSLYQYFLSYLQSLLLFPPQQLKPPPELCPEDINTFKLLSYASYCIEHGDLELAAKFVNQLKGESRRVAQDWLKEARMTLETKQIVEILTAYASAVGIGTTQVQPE
Sequence of UniProt Q8WVP7 (Q8WVP7 whole entry, looked up): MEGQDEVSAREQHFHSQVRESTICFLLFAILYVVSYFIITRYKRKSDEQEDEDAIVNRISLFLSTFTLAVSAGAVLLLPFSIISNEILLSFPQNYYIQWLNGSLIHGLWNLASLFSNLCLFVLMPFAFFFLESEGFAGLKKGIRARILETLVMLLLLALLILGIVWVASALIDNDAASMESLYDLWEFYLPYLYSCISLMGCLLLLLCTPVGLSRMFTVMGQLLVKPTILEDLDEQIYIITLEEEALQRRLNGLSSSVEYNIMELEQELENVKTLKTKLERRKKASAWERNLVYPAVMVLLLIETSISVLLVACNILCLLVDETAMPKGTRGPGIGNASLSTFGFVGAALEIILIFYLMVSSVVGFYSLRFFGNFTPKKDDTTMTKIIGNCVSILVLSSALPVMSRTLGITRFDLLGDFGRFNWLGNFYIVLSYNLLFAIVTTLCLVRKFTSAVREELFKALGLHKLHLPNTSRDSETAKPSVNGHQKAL
Sequence of UniProt Q6N075 (Q6N075 whole entry, looked up): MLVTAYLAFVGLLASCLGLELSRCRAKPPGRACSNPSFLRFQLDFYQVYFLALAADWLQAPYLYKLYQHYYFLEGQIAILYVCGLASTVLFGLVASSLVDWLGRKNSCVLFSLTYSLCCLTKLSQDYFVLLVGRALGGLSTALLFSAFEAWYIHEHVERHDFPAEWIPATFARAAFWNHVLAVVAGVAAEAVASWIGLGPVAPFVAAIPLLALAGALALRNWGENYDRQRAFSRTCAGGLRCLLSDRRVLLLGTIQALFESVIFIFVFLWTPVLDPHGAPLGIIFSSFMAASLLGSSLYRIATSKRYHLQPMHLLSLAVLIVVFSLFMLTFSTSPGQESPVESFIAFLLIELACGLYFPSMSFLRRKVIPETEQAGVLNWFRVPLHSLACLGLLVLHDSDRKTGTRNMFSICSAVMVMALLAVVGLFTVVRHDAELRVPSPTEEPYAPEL
Sequence of UniProt Q8IWB1 (Q8IWB1 whole entry, looked up): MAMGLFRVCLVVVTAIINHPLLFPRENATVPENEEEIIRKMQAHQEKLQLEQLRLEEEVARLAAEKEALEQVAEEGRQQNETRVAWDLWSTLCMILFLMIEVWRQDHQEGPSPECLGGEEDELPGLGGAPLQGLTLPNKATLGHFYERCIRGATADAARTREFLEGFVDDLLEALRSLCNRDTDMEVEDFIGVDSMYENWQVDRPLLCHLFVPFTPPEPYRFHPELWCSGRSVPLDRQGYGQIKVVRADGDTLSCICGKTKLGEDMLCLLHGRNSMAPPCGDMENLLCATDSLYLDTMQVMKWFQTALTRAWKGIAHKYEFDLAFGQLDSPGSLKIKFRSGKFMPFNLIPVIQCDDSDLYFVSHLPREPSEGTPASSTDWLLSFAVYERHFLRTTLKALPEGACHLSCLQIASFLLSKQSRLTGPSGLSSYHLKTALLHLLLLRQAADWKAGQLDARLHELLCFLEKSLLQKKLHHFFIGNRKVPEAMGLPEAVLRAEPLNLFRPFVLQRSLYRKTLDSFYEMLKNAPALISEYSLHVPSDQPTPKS
Sequence of UniProt Q9BY66 (Q9BY66 whole entry, looked up): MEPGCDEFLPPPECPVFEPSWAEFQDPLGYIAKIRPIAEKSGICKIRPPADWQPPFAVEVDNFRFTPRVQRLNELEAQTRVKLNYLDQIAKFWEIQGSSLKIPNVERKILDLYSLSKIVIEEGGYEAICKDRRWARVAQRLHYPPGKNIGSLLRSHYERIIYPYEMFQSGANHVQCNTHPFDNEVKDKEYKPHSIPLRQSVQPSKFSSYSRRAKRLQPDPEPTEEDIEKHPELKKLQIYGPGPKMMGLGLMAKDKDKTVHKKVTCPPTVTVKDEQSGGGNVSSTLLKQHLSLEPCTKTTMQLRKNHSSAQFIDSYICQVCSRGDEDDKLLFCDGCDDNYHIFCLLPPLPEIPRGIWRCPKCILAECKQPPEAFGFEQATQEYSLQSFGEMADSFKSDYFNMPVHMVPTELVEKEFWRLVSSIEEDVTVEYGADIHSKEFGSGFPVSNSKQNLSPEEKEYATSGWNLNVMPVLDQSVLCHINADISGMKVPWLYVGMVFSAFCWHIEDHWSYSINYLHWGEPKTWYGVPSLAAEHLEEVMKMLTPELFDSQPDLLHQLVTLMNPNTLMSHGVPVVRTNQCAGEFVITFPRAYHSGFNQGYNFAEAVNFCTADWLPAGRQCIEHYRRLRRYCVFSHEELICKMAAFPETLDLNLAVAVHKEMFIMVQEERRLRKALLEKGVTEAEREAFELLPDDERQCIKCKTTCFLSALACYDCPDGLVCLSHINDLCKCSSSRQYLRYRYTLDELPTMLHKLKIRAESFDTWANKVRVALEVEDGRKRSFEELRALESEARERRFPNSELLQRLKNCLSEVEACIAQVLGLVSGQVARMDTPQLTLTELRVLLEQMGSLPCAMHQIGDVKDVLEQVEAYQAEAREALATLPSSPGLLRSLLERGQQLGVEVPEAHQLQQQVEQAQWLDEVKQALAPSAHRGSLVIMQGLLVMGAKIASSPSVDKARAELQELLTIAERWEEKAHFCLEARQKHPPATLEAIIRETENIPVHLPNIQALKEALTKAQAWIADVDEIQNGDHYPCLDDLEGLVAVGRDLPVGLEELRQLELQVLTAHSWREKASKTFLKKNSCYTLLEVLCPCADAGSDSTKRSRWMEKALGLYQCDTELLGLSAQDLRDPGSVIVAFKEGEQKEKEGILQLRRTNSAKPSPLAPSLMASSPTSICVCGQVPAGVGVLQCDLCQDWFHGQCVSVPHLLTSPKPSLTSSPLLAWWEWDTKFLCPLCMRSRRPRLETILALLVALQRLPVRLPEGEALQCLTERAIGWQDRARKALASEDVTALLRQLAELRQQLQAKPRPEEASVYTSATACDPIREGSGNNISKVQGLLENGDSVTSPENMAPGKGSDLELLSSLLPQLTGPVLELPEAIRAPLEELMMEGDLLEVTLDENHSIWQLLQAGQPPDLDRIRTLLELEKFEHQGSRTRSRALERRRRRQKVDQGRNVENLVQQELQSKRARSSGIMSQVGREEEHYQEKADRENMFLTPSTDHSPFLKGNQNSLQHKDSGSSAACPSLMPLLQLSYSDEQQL
Sequence of UniProt Q9NQ29 (Q9NQ29 whole entry, looked up): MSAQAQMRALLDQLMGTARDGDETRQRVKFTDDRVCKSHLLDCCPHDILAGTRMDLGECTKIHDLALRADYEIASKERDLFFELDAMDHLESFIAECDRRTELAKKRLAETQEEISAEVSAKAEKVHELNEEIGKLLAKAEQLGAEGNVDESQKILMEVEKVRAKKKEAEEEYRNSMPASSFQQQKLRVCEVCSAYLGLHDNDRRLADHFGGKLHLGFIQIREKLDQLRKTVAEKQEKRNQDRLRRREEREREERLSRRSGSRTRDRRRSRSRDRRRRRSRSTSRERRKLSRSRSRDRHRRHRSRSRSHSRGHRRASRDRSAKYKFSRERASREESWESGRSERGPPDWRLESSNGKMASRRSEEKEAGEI
Sequence of UniProt Q16539 (Q16539 whole entry, looked up): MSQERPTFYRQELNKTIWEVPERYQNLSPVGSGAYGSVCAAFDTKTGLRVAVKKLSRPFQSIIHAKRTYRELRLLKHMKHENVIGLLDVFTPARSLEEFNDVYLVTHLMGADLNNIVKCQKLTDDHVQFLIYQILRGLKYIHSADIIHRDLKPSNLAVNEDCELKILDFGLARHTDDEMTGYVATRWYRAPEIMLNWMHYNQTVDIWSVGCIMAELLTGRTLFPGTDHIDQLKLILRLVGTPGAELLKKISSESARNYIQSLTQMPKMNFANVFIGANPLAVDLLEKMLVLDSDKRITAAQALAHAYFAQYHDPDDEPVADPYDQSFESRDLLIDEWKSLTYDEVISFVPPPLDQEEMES

Target	log2 fold change [1]	log2 fold change [2]	log2 fold change [3]	log2 fold change [4]	log2 fold change [5]	log2 fold change [6]	log2 fold change [7]	log2 fold change [8]	log2 fold change [9]	log2 fold change [10]
ILK (UniProt Q13418)	-0.179	-0.053	0.025	-0.208	0.135	-0.075	-0.005	-0.031	0.041	0.019
MAPK14 isoform 2 (UniProt Q16539)	1.9 (active)	0.649	0.024	0.036	0.064	0.095	0.219	0.026	0.107	-0.005
MFF (UniProt Q9GZY8)	-0.036	0.002	0.039	0.02	0.006	-0.013	0.018	-0.117	0.033	0.036
LMBRD2 (UniProt Q68DH5)	-0.038	0.016	0.043	0	0.019	-0.052	-0.03	0.038	0.043	0.011
MIER1 isoform 12 (UniProt Q8N108)	0.003	0.016	0.002	0.012	0.306 (active)	-0.006	0.008	-0.013	0.31 (active)	0.01
LUC7L (UniProt Q9NQ29)	0.028	0.003	-0.022	-0.021	0.054	-0.007	-0.004	0.027	-0.034	-0.01
KDM5D isoform 3 (UniProt Q9BY66)	-0.132	-0.144	0.036	0.039	-0.08	0.003	0.128	-0.004	0.014	0.108
LRPPRC (UniProt P42704)	0.264	-0.054	0.222	0.336	0.282	0.227	0.264	-0.005	0.417	0.369
MFSD5 isoform 2 (UniProt Q6N075)	0.038	0.015	-0.078	0.064	-0.014	0.023	-0.118	-0.039	-0.039	0.122
LMBR1 isoform 3 (UniProt Q8WVP7)	-0.156	0.17	0.128	0.036	0.134	0.049	0.175	-0.086	0	-0.007
KIF3A (UniProt Q9Y496)	-0.041	-0.013	-0.076	0	0.029	-0.002	0.062	0.045	0.074	-0.041
KCT2 (UniProt Q8NC54)	0.104	0.007	0.006	0.017	-0.102	-0.013	-0.011	-0.008	-0.108	-0.025
ITPRIP (UniProt Q8IWB1)	-0.044	0.007	-0.01	0.081	0.005	0.02	0.061	-0.099	0.007	0.023
MEPCE (UniProt Q7L2J0)	0.077	0.025	-0.014	-0.252	-0.057	0.062	0.083	0.05	-0.04	0.025
MAPK12 (UniProt P53778)	-0.043	0.017	-0.022	0.09	-0.112	0.019	0.104	0.016	-0.058	-0.031
LNPK (UniProt Q9C0E8)	-0.011	0.01	-0.038	0.016	-0.023	-0.042	-0.027	-0.028	-0.018	0.012
IPO9 (UniProt Q96P70)	0.029	0.033	0	-0.001	-0.075	0.079	0.075	-0.022	-0.018	0.025
IMMT isoform 4 (UniProt Q16891)	0.009	0.012	0.032	0.032	-0.027	-0.007	0.002	-0.045	-0.022	0.001
KDM3B (UniProt Q7LBC6)	0.024	-0.041	-0.032	0.037	-0.045	0.049	0.031	0.041	-0.001	0.082
LUZP1 (UniProt Q86V48)	-0.128	0.136	-0.005	-0.182	0.184	0.05	-0.091	-0.029	0.031	-0.062
MED16 (UniProt Q9Y2X0)	-0.025	-0.044	-0.046	0.036	0.162	-0.017	0.046	0.014	0.076	-0.03
LPIN1 isoform 7 (UniProt Q14693)	-0.022	0.018	-0.022	-0.026	-0.023	-0.004	0.015	0.029	0.012	0.023
MICU2 (UniProt Q8IYU8)	0.022	0.067	0.091	0.05	0.198	0.053	0.183	0.042	-0.009	0.079
KPNA6 (UniProt O60684)	-0.06	-0.02	-0.014	-0.063	0.156	-0.09	0.078	0.068	0.018	0.047
MAGI1 (UniProt Q96QZ7)	0.041	0.041	-0.027	-0.023	0.074	0.018	-0.009	-0.026	-0.013	-0.008
MAPK8 isoform 3 (UniProt P45983)	-0.038	-0.026	-0.015	-0.012	-0.099	0.027	0.012	0.016	0.119	0.056
IL27RA (UniProt Q6UWB1)	-0.048	-0.048	-0.006	-0.018	0.027	-0.025	-0.091	-0.008	0.006	0.011
KDM1A isoform 2 (UniProt O60341)	-0.029	0.058	0.01	0.002	0.023	-0.02	0.033	0.046	0.101	0.013
LUC7L2 (UniProt Q9Y383)	0.016	-0.011	0.006	0.089	-0.036	0.012	0.047	0.015	-0.01	0
INTS5 (UniProt Q6P9B9)	0.091	-0.061	0.026	0.042	0.01	0.087	0.074	0.122	0.038	0.015
